# Shown are actives, neighbours in structure and some others; about 10% of the full set was active somewhere.
# MCF10A rerep: A quantitative high throughput screen for small molecules that induce DNA re-replication in MCF 10a normal breast cells. MCF 10A DNA re-replication, Hoechst nuclear intensity, 48 h. Potency, µM (titrated, usually from 46.1 µM), for the others: top-dose activity, positive = re-replication, most hits filed as activators. hit rate 2.9% among 350,000; note: % of control where 0% means no effect; nearly all actives have a fitted effect of over 50% in size
# Gal4-VP16 FLuc: VP16 counterscreen qHTS for inhibitors of ROR gamma transcriptional activity | hit rate 3.5% among 310,000 | Potency, µM (top dose mostly 53.6 µM), without a hit: top-dose activity, negative = inhibition, usual class: inhibitors | Drosophila S2 Gal4-VP16 UAS-luciferase, luminescence, 20 h | AID 2546, 2010;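 note: Gal4-VP16 expression switched on by copper sulfate through the metallothionein promoter; % is set by controls: 0 for no effect and ±100 for the full control effect; nearly all actives have a fitted effect of over 50% in size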
# ELG1 DNA repair: qHTS screen for small molecules that inhibit ELG1-dependent DNA repair in human embryonic kidney (HEK293T) cells expressing luciferase-tagged ELG1. HEK293T ELG1-luciferase reporter, luminescence, 16 h; DNA damage induced by 5-fluorouridine. Potency, µM (top dose mostly 46.1 µM), for inactives: at the top dose activity change, negative = inhibition, most hits filed as inhibitors. hit rate 2.3% among 330,000. AID 504467, 2011; note: % is set by controls: 0 for no effect and ±100 for the full control effect; nearly all actives have a fitted effect of over 55% in size
#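 HEK293T cells expressing luciferase-tagged ELG1 (2,000/well) received 5-Fluorouridine plus compound or DMSO for 16 hr at 37 °C. Luciferase was read by ONE-Glo luminescence after 30 min at room temperature.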
# RORgamma inh: qHTS for inhibitors of ROR gamma transcriptional activity. Drosophila S2 Gal4-RORgamma UAS-luciferase reporter, 20 h. Potency, µM (top dose mostly 53.6 µM), for inactives: top-dose activity change, negative = inhibition, hits mostly inhibitors. AID 2551, 2010. hit rate 5.4% among 310,000; note: % is set by controls: 0 for no effect and ±100 for the full control effect; nearly all actives have a fitted effect of over 60% in size
# Target sequence (P51450 whole entry, looked up, the tested form may be a part): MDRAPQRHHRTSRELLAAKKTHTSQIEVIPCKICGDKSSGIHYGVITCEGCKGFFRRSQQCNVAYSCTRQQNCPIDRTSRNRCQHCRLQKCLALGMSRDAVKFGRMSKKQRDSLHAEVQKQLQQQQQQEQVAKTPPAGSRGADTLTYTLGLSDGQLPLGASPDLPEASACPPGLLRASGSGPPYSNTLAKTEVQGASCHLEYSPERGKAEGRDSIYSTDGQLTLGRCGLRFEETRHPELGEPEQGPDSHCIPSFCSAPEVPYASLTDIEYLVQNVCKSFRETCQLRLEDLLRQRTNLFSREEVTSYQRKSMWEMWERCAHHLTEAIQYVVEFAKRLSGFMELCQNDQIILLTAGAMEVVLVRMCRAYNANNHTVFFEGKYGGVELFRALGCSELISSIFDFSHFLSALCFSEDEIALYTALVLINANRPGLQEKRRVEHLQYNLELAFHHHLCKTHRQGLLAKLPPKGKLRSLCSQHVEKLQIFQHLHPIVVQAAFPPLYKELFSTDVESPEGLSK
#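 Using a luciferase readout, inhibitors were identified by reduced reporter activity in Drosophila cells coexpressing a copper-inducible Gal4–ROR gamma fusion and UAS-driven Photinus luciferase, incubated 20 hr after 700 uM copper sulfate.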
# SW480 rereplic: A quantitative high throughput screen for small molecules that induce DNA re-replication in SW480 colon adenocarcinoma cells; SW480 DNA re-replication, Hoechst DNA content imaging, 48 h; Potency, µM (titrated, usually from 46.1 µM), without a hit: at the highest dose re-replication activation, most hits filed as activators; hit rate 1.8% among 340,000; AID 624297, 2012; note: % of control where 0% means no effect; nearly all actives have a fitted effect of over 55% in size
#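 Image-based DNA-content assay: after two days of treatment, nuclei were labelled with the DNA dye Hoechst and imaged, and hits were compounds raising the count of nuclei showing high fluorescence intensity.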
# Starred values were filed as active, the others as inactive; ? = inconclusive; / = not tested or not shown; [ ] = another dose, or the depositor's remark. Calls come from the whole dose curve; as a rule, active = well fitted curve in the direction sought with a large enough effect; inconclusive = small, poorly fitted or top-dose-only effect, or another doubt; inactive = no such curve, though single readings can be large; an effect the other way counts as inactive or inconclusive. Potency is the fitted concentration of half-maximal effect.
SMILES,MCF10A rerep,Gal4-VP16 FLuc,ELG1 DNA repair,RORgamma inh,SW480 rereplic
Cc1ccc([C@@H]2CC=C(C(=O)O)[C@H](c3ccccc3)N2S(=O)(=O)c2ccccc2C)cc1,-39%,/,0%,/,0%
O=C1C(NS(=O)(=O)c2ccccc2)=C(N2CCN(c3ccc(F)cc3)CC2)C(=O)c2ccccc21,7%,-1%,23µM*,-8%,-1%
Cn1c(-c2ccccc2)cnc1NCc1ccccc1,23%,2%,26%,-11%,?
CN1CCN(c2ccc(-c3cccc(NC(=O)COc4ccc(Cl)cc4Cl)c3)nn2)CC1,?,/,?,/,-4%
CC(C)CN1C(=O)c2ccccc2C1(O)Cc1ccccc1 (stereo unspecified),?,20µM*,7%,?,3%
O=C(c1cc(Cl)nc2ccccc12)N(Cc1nnc(-c2ccc(Cl)cc2)o1)C1CC1,14%,/,-20%,/,-4%
COc1ccc(NC(=S)NCc2ccc(F)cc2)c(OC)c1,2%,?,?,13µM*,-1%
COc1ccc(/C=c2\s/c(=C/C(=O)c3ccc(C)cc3)[nH]c2=O)cc1OC,13µM*,?,?,13µM*,23%
O=[N+]([O-])c1ccc(COc2ccc(-c3[nH]ncc3-c3ccccc3)c(O)c2)cc1,?,5.6µM*,-1%,7.1µM*,/
O=C(NNC(=S)NC(=O)c1ccccc1[N+](=O)[O-])c1ccccc1Cl,20%,23%,-9%,-38%,1%
CC(C)COC(=O)N1CCCC1C(=O)O (stereo unspecified),6.5µM*,-2%,?,23%,0.73µM*
O=C(Cn1cc(Cl)ccc1=O)c1ccc(Cl)cc1,3%,?,?,?,-5%
CCOC(=O)c1sc(NC(=O)CSc2ccccn2)c(C#N)c1C,21µM*,-23%,/,-6%,15%
CCOC(=O)c1c(NC(=O)C2COc3ccccc3O2)sc2c1CCN(Cc1ccccc1)C2 (stereo unspecified),?,-5%,-23%,25%,-8%
O=C(NNC(=O)c1ccc(O)cc1O)c1ccc(Cl)cc1,4%,-6%,?,-40%,?
O=C(N/N=C/c1cn(Cc2ccccc2)c2ccccc12)c1cccnc1,-1%,8.9µM*,17%,7.1µM*,0%
O=C(/C=C/c1ccc(Cl)cc1Cl)Nc1ccc(CN2CCOCC2)cc1,8.2µM*,-6%,?,9%,?
c1ccc(-c2nc3nonc3nc2-c2ccccc2)cc1,?,?,-6%,11µM*,?
N#Cc1cnc(SCC(=O)c2ccccc2)nc1N,?,/,-3%,10%[0.365 µM],-22%
CCCOc1ccc(/C=N/NC(=O)CSc2ccccn2)cc1OC,0%,-9%,?,6%,-9%
COc1cccc(C=NCCCN=Cc2cccc(OC)c2O)c1O,8%,-3%,-21%,7.9µM*,-13%
O=S(=O)(c1ccc(N2CCN(S(=O)(=O)c3ccccc3)CC2)nc1)N1CCCC1,5%,-7%,?,-36%,-3%
CCOc1ccc2nc(NC(=S)NCc3ccccc3)sc2c1,22%,2.8µM*,?,2.2µM*,-1%
CC[N+]1(C)CCC(O)(c2ccc(OC)cc2)C(C(=O)c2ccc(OC)cc2)C1 (stereo unspecified),4.6µM*,/,/,/,2.9µM*
CC(=O)Nc1cc(-c2ccc(Cl)cc2)[nH]n1,-23%[9.22 µM],-14%,?,0%,-48%
Cc1nnnn1CC(=O)Nc1cccc([N+](=O)[O-])c1,-4%,2%,7%,5%,-7%
